Reference: the supplement of paper PMC9135407
Where a name gives a salt, the structure may show the parent alone.

test system: primary human hepatic stellate cells (donor 1); test: ACTA2 mRNA fold change vs DMSO (normalised to PSMB2); higher = more ACTA2 expression; conditions: 48 h
Experimental: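 Secondary qRT-PCR screen in primary human HSCs (donor 1), 384-well plates, with compounds dispensed in quadruplicate and incubated for 48 h. Cells-to-CT lysates were used for multiplexed TaqMan qPCR of ACTA2 or COL1A1 with PSMB2 as reference. Fold changes versus DMSO come from a linear model (Ct_gene ~ Ct_PSMB2 + plate + chemical). A hit is defined as COL1A1 and ACTA2 FC <0.5 (FDR <0.05) with PSMB2 between 0.2 and 2.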

Structure (SMILES) | ACTA2 mRNA fold change
Cc1nc(Nc2ncc(C(=O)Nc3c(C)cccc3Cl)s2)cc(N2CCN(CCO)CC2)n1 (33.3333 µM) | 0.192
c1cc(OCCN2CCCCC2)cc(-c2n[nH]c3ccc(-c4nnc[nH]4)cc23)c1 (33.3333 µM) | 0.0437
CNCc1ccc(-c2[nH]c3cc(F)cc4c3c2CCNC4=O)cc1 (33.3333 µM) | 0.864
Clc1ccccc1CNCC1CCC(CNCc2ccccc2Cl)CC1 (stereo not given) (33.3333 µM) | 0.0214
O=C(Nc1ncc(SCCN2CCCC2)s1)[C@]1(c2ccc(S(=O)(=O)C3CC3)cc2)C[C@H]1C1CCCCC1 (11.1 µM) | 0.00928
CNCc1ccc(-c2cc(-c3nc(-c4ccc(S(=O)(=O)C(C)C)cc4)cnc3N)on2)cc1 (11.1 µM) | 0.0206
O=C(O[C@H]1CN2CCC1CC2)N1CCc2ccccc2[C@@H]1c1ccccc1 [Solifenacin succinate] (33.3333 µM) | 0.257
Cc1cnc(-c2cnc(NCCNc3ccc(C#N)cn3)nc2-c2ccc(Cl)cc2Cl)[nH]1 (33.3333 µM) | 0.259
CC(C)(C)c1cc(NC(=O)Nc2ccc(-c3cn4c(n3)sc3cc(OCCN5CCOCC5)ccc34)cc2)no1 [Quizartinib  (AC220)] (11.1 µM) | 0.258
Cc1[nH]c(/C=C2\C(=O)Nc3ccc(S(=O)(=O)N(C)c4cccc(Cl)c4)cc32)c(C)c1C(=O)N1CCN(C)CC1 (33.3333 µM) | 0.425
CS(=O)(=O)CCNCc1ccc(-c2ccc3ncnc(Nc4ccc(OCc5cccc(F)c5)c(Cl)c4)c3c2)o1 (6.66667 µM) | 1.05
COc1cc2ncn(-c3cc(OCc4ccccc4C(F)(F)F)c(C(N)=O)s3)c2cc1OC (33.3333 µM) | 0.333
Cc1ccc(-c2ccc3c(ccc4sc5c(c43)NC[C@@H](C)NC5=O)n2)cn1 (33.3333 µM) | 1.65
Cc1cc(C(=O)Nc2cc(Nc3ccc4c(/C=C/c5ccccn5)n[nH]c4c3)ccc2F)n(C)n1 (33.3333 µM) | 0.469
CCN(CC)CCOc1ccc(Cc2ccccc2)cc1 [DPPE fumarate] (33.3333 µM) | 0.397
CC(C)c1ccc(C(=O)c2cccs2)c(SCCCCCCCCN(C)C)n1 (33.3333 µM) | 0.846
CN1CCC(CNc2ccc3ncc(-c4cccc(OC(F)(F)F)c4)n3n2)CC1 (6.66667 µM) | 1.23
C[C@]12CC[C@H](O)CC1=CC[C@@H]1[C@@H]2CC[C@]2(C)C(n3cnc4ccccc43)=CC[C@@H]12 [Galeterone] (33.3333 µM) | 0.0205
COc1ccccc1OCCNCC(O)COc1cccc2[nH]c3ccccc3c12 (stereo not given) [Carvedilol] (33.3333 µM) | 0.0773
CNCc1ccc(C)c(NC(=O)c2ccc(Nc3nc(-c4ccccc4)c4ccccc4n3)cc2)c1 (33.3333 µM) | 0.0244

Structure (SMILES) | ACTA2 mRNA fold change
CN1CCN(C2=Cc3ccccc3Oc3ccc(Cl)cc32)CC1 (33.3333 µM) | 0.196
CCCSc1ccc2[nH]c(NC(=O)OC)nc2c1 [Albendazole] (33.3333 µM) | 0.173
CCN(CC)CCNC(=O)c1c(C)[nH]c(/C=C2\C(=O)Nc3ccc(F)cc32)c1C (6.66667 µM) | 1.2
Cn1cc(CNCC2CCN(c3ncc(C(=O)NO)cn3)CC2)c2ccccc21 [Quisinostat] (33.3333 µM) | 0.00604
C#C[C@]1(O)CC[C@H]2[C@@H]3CCC4=Cc5oncc5C[C@]4(C)[C@H]3CC[C@@]21C [Danazol] (33.3333 µM) | 0.0332
O=C1NC(=O)/C(=C/c2ccc(-c3ccc(F)cc3O)o2)S1 (33.3333 µM) | 0.0492
CCCCCCCCCCCCCCCCn1cc[n+](Cc2ccccc2)c1C (11.1 µM) | 0.0378
CCC/C=C\C=C/C(=O)N[C@@H](CC(N)=O)C(=O)NC(CC(N)=O)C(=O)N[C@@H](C(=O)N[C@H](CCCN)C(=O)N[C@@H](C(=O)N[C@@H](C(=O)N[C@@H](C(=O)N[C@H](C(=O)N[C@@H](Cc1ccccc1)C(=O)N[C@H](CCCN)C(=O)NC(C(=O)N[C@H](C(=O)NC(C(=O)NCC(=O)N[C@@H](CC(C)C)C(=O)N[C@H](C)C(=O)NC(C(=O)O)C1CCC(O)C(Cl)C1)C1CCC(O)CC1)[C@H](C)O)C1CCC(O)CC1)[C@H](C)O)C1CCC(O)CC1)C1CCC(O)CC1)[C@H](C)O)C1CCC(O)CC1 (stereo not given in full) (33.3333 µM) | 0.502
CN1CCN2c3ccccc3Cc3ccccc3C2C1 (stereo not given) [Mianserin hcl] (25.2333 µM) | 0.899
CC1(C)CC(=O)c2c(C(F)(F)F)nn(-c3ccc(C(N)=O)c(N[C@H]4CC[C@H](OC(=O)CN)CC4)c3)c2C1 (33.3333 µM) | 0.967
O=C(c1ccc(/C=C/c2n[nH]c3ccccc23)cc1)N1CCNCC1 (33.3333 µM) | 0.0375
COc1ccc(NS(=O)(=O)c2sc3ccc(Cl)cc3c2C)cc1N1CCNCC1 (33.3333 µM) | 0.0163
CC[C@]1(O)C[C@@H]2CN(CCc3c([nH]c4ccccc34)[C@@](C(=O)OC)(c3cc4c(cc3OC)N(C)[C@H]3[C@@](O)(C(=O)OC)[C@H](OC(C)=O)[C@]5(CC)C=CCN6CC[C@]43[C@@H]65)C2)C1 [Vinblastine sulfate] (33.3333 µM) | 0.02
O=C1Nc2ccccc2/C1=C1/Nc2ccccc2C1=O [Indirubin] (63.5333 µM) | 1.06
Cc1ccc(NC(=O)C(C)C)cc1C1CCN(Cc2ccc(Oc3ccc(F)c(F)c3)cc2)CC1 (33.3333 µM) | 0.0197
CN(C)CCC(c1ccc(Br)cc1)c1ccccn1 (stereo not given) [Brompheniramine maleate] (33.3333 µM) | 1.25
CCCCCCCCCCCCC/C=C/[C@@H](O)[C@H](CO)N(C)C [N,N-Dimethylsphingosine] (3.33333 µM) | 0.651
CC#CCOC(=O)c1c(C)nc2sc3c(c2c1N)CCC(O)C3 (stereo not given) (33.3333 µM) | 0.806
CNC(=O)[C@@H](Cc1ccccc1)N(C)C(=O)[C@@H](Cc1ccc2ccccc2c1)N(C)C(=O)/C=C/CC(C)(C)N [Tabimorelin] (33.3333 µM) | 0.46
CN1CCC(Nc2ncc3ncnc(Nc4ccc(F)c(Cl)c4)c3n2)CC1 [BIBX 1382 dihydrochloride] (33.3333 µM) | 0.00877
